Inconclusive results are not listed. A number with no mark means an inactive call.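 The calls were made as follows, unless noted: active = cell viability at or below a set limit in both duplicate runs, the limit being the all-compound median minus 4 SD (cut at about 23% in these data, passing the limit was not always enough); inconclusive = no clear call, values can overlap the other calls; inactive = the rest.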

By viability is commonly meant a read-out of living cells in per cent, often relative to untreated cells.

The first assay can be described thus: viability of HCT116 without oncogenic beta-catenin – human colon tumor cells, pilot screen (AID 823).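 Also: 0% = wells killed by 20 µM Hyamine and 100% = untreated DMSO cell wells.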 Conditions: HCT116 beta-catenin knockout viability, CellTiter-Glo, 60 h; at 10 µM; stronger effect = lower value.
For `C=CCOC(=O)C1=C(C)NC(=O)NC1/C=C/c1ccccc1` (stereo not given), the viability was 92.5%.

In the case of `Cc1nnc(NC(=O)CSc2nnc(Cc3cccn3C)n2-c2ccccc2)s1`, the viability is 95%.

With `COc1ccc(-n2nnc3c(=O)n(CC(=O)OCc4ccccc4)cnc32)cc1`, the viability was 98.7%.

Regarding `Cc1ccc(C(C(=O)NC2CCCC2)N2CCCCC2)cc1` (stereo not given), the viability is 86.9%.

For `COc1ccc(OC)c2sc(NC(=O)c3ccc(Br)s3)nc12`, the viability is 85.1%.

On to `COc1ccc(NC(=O)N(Cc2cccnc2)Cc2ccccc2Cl)c(OC)c1`, for which the viability was 91.2%.

Turning to `O=C(O)c1cc(Cl)c(Cl)cc1C(=O)N1CCOCC1`, the viability is 94%.

On to `Cc1nnc(NC(=O)CSc2nnc(CNC(=O)c3ccccc3)n2-c2ccccc2)s1`, for which the viability was 96.1%.

On to `c1cncc(-c2nc3ccccn3c2Nc2ccc3c(c2)OCCO3)c1`, for which the viability is 99.6%.

Regarding `O=c1[nH]cnc2c1sc(=S)n2-c1ccccc1`, the viability was 101%.

`O=C1c2ccccc2C(=O)C1c1ccncc1`: the viability is 92.6%.

For `COc1ccccc1-n1c(CNC(=O)c2ccco2)nnc1SCC(=O)Nc1nccs1`, the viability is 77.4%.

As to `O=C(NCc1ccccc1)c1ccc(/C=N/O)nc1`, the viability is 98.2%.

As for `C=CCOC(=O)COc1ccc2c(C)c(C)c(=O)oc2c1`, the viability is 96.6%.

`CC1CCN(C(=O)c2cc(-c3ccccc3O)on2)CC1`: the viability is 108%.

In the case of `CCCCn1c(=O)cc(N2CCOCC2)[nH]c1=O`, the viability is 99.7%.

On to `COC(=O)c1ccccc1NS(=O)(=O)c1cn(C)c(=O)n(C)c1=O`, for which the viability was 101%.

As to `CCOC(=O)c1c(C)n(C)c2ccc(OCC(N)=O)cc12`, the viability was 100%.

For the compound `CC(=O)NCC(=O)N(c1ccccc1)C1(C(=O)NC2CCCCC2)CCCCC1`, the viability is 103%.

With `C=CCNc1nc2c(c(=O)n(C)c(=O)n2C)n1CC(=C)C`, the viability was 91.2%.

Turning to `O=C(C1CC1)N1CCc2cc(Br)cc(S(=O)(=O)NCc3ccccn3)c21`, the viability was 99.2%.

For the compound `Cc1cccc(OCCn2c(=O)n(C)c3ccccc32)c1`, the viability was 85.3%.

In the case of `COc1ccc(CCNc2nc(=O)[nH]nc2C)cc1OC`, the viability is 96%.

For `COCCNC(=O)Cn1cnc2sc(C)c(S(=O)(=O)N3CCC(C)CC3)c2c1=O`, the viability is 100%.

For the compound `CNC(=O)N(C1=NCC(C)(C)S1)c1ccc(F)c(Cl)c1`, the viability is 40.4%.

Consider `CN(C)CCNC(=O)c1ccc(CS(=O)(=O)c2ccc(Br)cc2)o1`, for which the viability was 103%.

As to `Cc1cc(NC(=O)c2ccccc2)sc1C`, the viability was 70.7%.

Regarding `CCOC(=O)N1CCC(NC(=O)c2cc3c(-c4ccc(Cl)cc4)nn(C)c3s2)CC1`, the viability is 91.4%.

`O=C(CSc1ncnc2c1oc1ccccc12)NCc1ccc(F)cc1`: the viability was 68.6%.

As to `CCCCSC1=C(C#N)C(c2ccccc2C)CC(=O)N1` (stereo not given), the viability was 95.1%.

In the case of `CC(=O)NCC(=O)OCC(=O)c1ccc(C)cc1`, the viability is 97.6%.

As to `CC1(C)Cc2c(C#N)c(NC3CCCCC3)nc(-c3ccco3)c2CO1`, the viability was 80.3%.

As for `CC(C)NC(=O)c1ccc(CS(=O)(=O)c2ccc(Br)cc2)o1`, the viability is 87.1%.

Regarding `COC(=O)Cn1c(CN2CCN(c3ccc(F)cc3)CC2)nc2c1c(=O)n(C)c(=O)n2C`, the viability is 85.1%.

Take `CN1CCc2c(sc(NC(=O)c3ccc(S(=O)(=O)N4CCOCC4)cc3)c2C(N)=O)C1`: the viability was 111%.

For the compound `O=C(NCCn1ccc2ccccc21)c1ccc(S(=O)(=O)N2CCCCC2)cc1`, the viability is 79.6%.

In the case of `Cn1c(CNC(=O)c2ccc(F)cc2)nc2ccccc21`, the viability was 99.5%.

As to `CC1(C)CC(=O)C=C(NCCN2CCN(C(=O)Nc3ccc(Cl)c(Cl)c3)CC2)C1`, the viability was 94.8%.

As to `CCc1ccc(S(=O)(=O)NCc2csc(-c3cccnc3)n2)s1`, the viability is 103%.

Take `CC(=O)c1cccc(NC(=O)N2CCCC2C(=O)NCc2ccccc2)c1` (stereo not given): the viability is 104%.

The next assay can be described thus: viability of PTEN-null HCT116 cells – cell-based, HCT116 clonal line, CellTiter-Glo, pilot screen (AID 824;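 active = viability at or below 27.92% in each of two runs, the all-compound median minus 4 SD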;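 also: 0% = 20 µM Hyamine control and 100% = vehicle cell control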). Conditions: HCT116 PTEN-deleted viability, 60 h, at 10 µM, stronger effect = lower value. (ATP-based viability assays read luminescence as a measure of living cells.)
As for `C=CCOC(=O)C1=C(C)NC(=O)NC1/C=C/c1ccccc1` (stereo not given), the viability is 95%.

With `Cc1nnc(NC(=O)CSc2nnc(Cc3cccn3C)n2-c2ccccc2)s1`, the viability is 95.3%.

For `COc1ccc(-n2nnc3c(=O)n(CC(=O)OCc4ccccc4)cnc32)cc1`, the viability was 99.9%.

For `Cc1ccc(C(C(=O)NC2CCCC2)N2CCCCC2)cc1` (stereo not given), the viability was 90.6%.

`COc1ccc(OC)c2sc(NC(=O)c3ccc(Br)s3)nc12`: the viability was 59.5%.

For `COc1ccc(NC(=O)N(Cc2cccnc2)Cc2ccccc2Cl)c(OC)c1`, the viability is 93.9%.

For `O=C(O)c1cc(Cl)c(Cl)cc1C(=O)N1CCOCC1`, the viability was 89.5%.

As to `Cc1nnc(NC(=O)CSc2nnc(CNC(=O)c3ccccc3)n2-c2ccccc2)s1`, the viability was 96.5%.

In the case of `c1cncc(-c2nc3ccccn3c2Nc2ccc3c(c2)OCCO3)c1`, the viability is 94.4%.

For `O=c1[nH]cnc2c1sc(=S)n2-c1ccccc1`, the viability was 97.1%.

On to `O=C1c2ccccc2C(=O)C1c1ccncc1`, for which the viability was 91.3%.

On to `COc1ccccc1-n1c(CNC(=O)c2ccco2)nnc1SCC(=O)Nc1nccs1`, for which the viability is 66.2%.

In the case of `O=C(NCc1ccccc1)c1ccc(/C=N/O)nc1`, the viability was 106%.

Regarding `C=CCOC(=O)COc1ccc2c(C)c(C)c(=O)oc2c1`, the viability is 95.9%.

As for `CC1CCN(C(=O)c2cc(-c3ccccc3O)on2)CC1`, the viability was 91.5%.

Regarding `CCCCn1c(=O)cc(N2CCOCC2)[nH]c1=O`, the viability was 94.3%.

For `COC(=O)c1ccccc1NS(=O)(=O)c1cn(C)c(=O)n(C)c1=O`, the viability was 92.6%.

On to `CCOC(=O)c1c(C)n(C)c2ccc(OCC(N)=O)cc12`, for which the viability is 99.3%.

Turning to `CC(=O)NCC(=O)N(c1ccccc1)C1(C(=O)NC2CCCCC2)CCCCC1`, the viability was 98.3%.

Consider `C=CCNc1nc2c(c(=O)n(C)c(=O)n2C)n1CC(=C)C`, for which the viability was 91.8%.

For the compound `O=C(C1CC1)N1CCc2cc(Br)cc(S(=O)(=O)NCc3ccccn3)c21`, the viability was 96.9%.

`Cc1cccc(OCCn2c(=O)n(C)c3ccccc32)c1`: the viability was 83%.

Take `COc1ccc(CCNc2nc(=O)[nH]nc2C)cc1OC`: the viability is 96.5%.

Turning to `COCCNC(=O)Cn1cnc2sc(C)c(S(=O)(=O)N3CCC(C)CC3)c2c1=O`, the viability is 100%.

Turning to `CNC(=O)N(C1=NCC(C)(C)S1)c1ccc(F)c(Cl)c1`, the viability is 35.7%.

For the compound `CN(C)CCNC(=O)c1ccc(CS(=O)(=O)c2ccc(Br)cc2)o1`, the viability is 103%.

In the case of `Cc1cc(NC(=O)c2ccccc2)sc1C`, the viability was 70%.

With `CCOC(=O)N1CCC(NC(=O)c2cc3c(-c4ccc(Cl)cc4)nn(C)c3s2)CC1`, the viability is 92.1%.

On to `O=C(CSc1ncnc2c1oc1ccccc12)NCc1ccc(F)cc1`, for which the viability was 81%.

Turning to `CCCCSC1=C(C#N)C(c2ccccc2C)CC(=O)N1` (stereo not given), the viability is 79.6%.

Turning to `CC(=O)NCC(=O)OCC(=O)c1ccc(C)cc1`, the viability was 94.9%.

Take `CC1(C)Cc2c(C#N)c(NC3CCCCC3)nc(-c3ccco3)c2CO1`: the viability is 76.3%.

`CC(C)NC(=O)c1ccc(CS(=O)(=O)c2ccc(Br)cc2)o1`: the viability was 95.1%.

Consider `COC(=O)Cn1c(CN2CCN(c3ccc(F)cc3)CC2)nc2c1c(=O)n(C)c(=O)n2C`, for which the viability was 86.2%.

With `CN1CCc2c(sc(NC(=O)c3ccc(S(=O)(=O)N4CCOCC4)cc3)c2C(N)=O)C1`, the viability was 103%.

Take `O=C(NCCn1ccc2ccccc21)c1ccc(S(=O)(=O)N2CCCCC2)cc1`: the viability was 71.1%.

As for `Cn1c(CNC(=O)c2ccc(F)cc2)nc2ccccc21`, the viability is 102%.

For the compound `CC1(C)CC(=O)C=C(NCCN2CCN(C(=O)Nc3ccc(Cl)c(Cl)c3)CC2)C1`, the viability is 90.1%.

As to `CCc1ccc(S(=O)(=O)NCc2csc(-c3cccnc3)n2)s1`, the viability was 101%.

For the compound `CC(=O)c1cccc(NC(=O)N2CCCC2C(=O)NCc2ccccc2)c1` (stereo not given), the viability was 100%.

These data come from PubChem BioAssay.
